PubChem BioAssay (EPA / NIEHS)
Results filed as inconclusive are left out. Active and inactive are the calls of the source. Rule for the calls, unless noted: active = hit-call score of the fitted dose curve at least 0.9, where 1 is the maximum; inconclusive = response in the unintended direction; inactive = score below 0.9.

Columns and labels:
[1] = target: Estrogen receptor (Homo sapiens) (UniProt P03372); assay: ATG_ERa_TRANS: Attagene TRANS-FACTORIAL HepG2 Assay for human Estrogen Receptor alpha (ERa) (AID 2282970); conditions: HepG2 Attagene TRANS ERa GAL4 reporter, mRNA
Summary of the method: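 HepG2 cells transiently transfected with multiplexed GAL4-UAS reporter units read out chimeric NR-Gal4 activity. After 24 h compound exposure, reporter mRNA was quantified by RT-PCR, 6-FAM labeling, HpaI digestion and capillary electrophoresis, relative to DMSO.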

[2] = target: Steroid hormone receptor ERR1 (Homo sapiens) (UniProt P11474); assay: ATG_ERRa_TRANS: Attagene TRANS-FACTORIAL HepG2 Assay for human Estrogen-Related Receptor alpha (ERRa) (AID 2282971); conditions: HepG2 Attagene TRANS reporter, ERRa transactivation
Summary of the method: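 HepG2 cells transiently transfected with GAL4-UAS reporter units and chimeric NR-Gal4 constructs; after 24 hour compound incubation, reporter mRNA quantified by RT-PCR, fluorescent labelling and capillary electrophoresis, gain of signal versus DMSO.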

[3] = target: X-box-binding protein 1 (Homo sapiens) (UniProt P17861); assay: ATG_Xbp1_CIS: Attagene CIS-FACTORIAL HepG2 Assay for human X-box Binding Protein 1 (XBP1) (AID 2282972; active = hit-call score of the fitted dose curve at least 0.9, where 1 is the maximum; inactive = score below 0.9); conditions: HepG2 XBP1 cis-element reporter, Attagene multiplex; actives raise or lower the signal
Summary of the method: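 Fluorescence-labelled cDNA fragments from reporter transcripts, separated by capillary electrophoresis, give the signal. Source: HepG2 cells transfected with promoter-driven reporter units, harvested 24 h post-dose. DMSO served as reference for bidirectional curve fitting.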

[4] = ATG_M_19_TRANS: Attagene TRANS-FACTORIAL HepG2 Assay for M19 Transcription Factor (Internal Marker) (AID 2282974); conditions: HepG2 Attagene TRANS-FACTORIAL M19 internal marker reporter
Summary of the method: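 HepG2 transiently transfected with GAL4-UAS multiplex reporter constructs, exposed 24 h; reporter RNA quantified by RT-PCR, 6-FAM labeling, HpaI digestion and capillary electrophoresis; internal background marker fitted upward versus DMSO.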

[5] = ATG_GAL4_TRANS: Attagene TRANS-FACTORIAL HepG2 Assay for GAL4 (Internal Marker) (AID 2282976); conditions: HepG2 Attagene TRANS GAL4 internal marker reporter
Summary of the method: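 Background-control readout: GAL4-UAS reporter transcript in transiently transfected HepG2 cells after 24 h compound exposure. Measured by RT-PCR, 6-FAM primer extension, HpaI digest and capillary electrophoresis; gain-of-signal fit versus DMSO.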

[6] = target: Estrogen-related receptor gamma (Homo sapiens) (UniProt P62508); assay: ATG_ERRg_TRANS: Attagene TRANS-FACTORIAL HepG2 Assay for human Estrogen-Related Receptor gamma (ERRg) (AID 2282977); conditions: HepG2 Attagene TRANS reporter, ERRg transactivation;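 note: hits increase reporter signal over DMSO so potencies reflect activators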
Summary of the method: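 HepG2 cells transiently transfected with multiplexed GAL4-UAS reporter units and chimeric NR-Gal4 constructs were exposed to test chemicals for 24 h. Reporter mRNA was measured by RT-PCR, 6-FAM primer extension, HpaI digestion and capillary electrophoresis; gain-of-signal versus DMSO.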

[7] = target: Glucocorticoid receptor (Homo sapiens) (UniProt P04150); assay: ATG_GR_TRANS: Attagene TRANS-FACTORIAL HepG2 Assay for human Glucocorticoid Receptor (GR) (AID 2282978); conditions: HepG2 Attagene TRANS GR reporter, mRNA transcription;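 note: activators score as hits since higher reporter transcript over DMSO is fitted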
Summary of the method: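 HepG2 cells transiently transfected with GAL4-UAS reporter units and exogenous GR-Gal4 chimera, dosed 24 h. Reporter mRNA by RT-PCR, FAM labeling, HpaI digest and capillary electrophoresis; gain-of-signal fit versus DMSO.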

[8] = target: Oxysterols receptor LXR-alpha (Homo sapiens) (UniProt Q13133); assay: ATG_LXRa_TRANS: Attagene TRANS-FACTORIAL HepG2 Assay for human Liver X Receptor alpha (LXRa) (AID 2282980); conditions: HepG2 Attagene TRANS reporter, LXRa transactivation
Summary of the method: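 HepG2 cells transiently transfected with GAL4-UAS reporter units for chimeric NR-Gal4 proteins, exposed to chemicals for 24 h. Reporter mRNA quantified by RT-PCR and capillary electrophoresis; gain of signal fitted relative to DMSO.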

[9] = ATG_M_32_TRANS: Attagene TRANS-FACTORIAL HepG2 Assay for M32 Transcription Factor (Internal Marker) (AID 2282984); conditions: HepG2 Attagene TRANS M32 internal marker reporter
Summary of the method: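 HepG2 cells transiently transfected with multiple GAL4-UAS reporter transcription units, dosed for 24 hours; reporter mRNA quantified by RT-PCR, 6-FAM primer extension, HpaI digestion and capillary electrophoresis. Gain-of-signal fitted versus DMSO baseline; internal background-control marker.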

[10] = target: Nuclear receptor subfamily 4 group A member 2 (Homo sapiens) (UniProt P43354); assay: ATG_NURR1_TRANS: Attagene TRANS-FACTORIAL HepG2 Assay for human Nuclear Receptor Related Protein 1 (NURR1) (AID 2282985); conditions: HepG2 Attagene TRANS reporter, mRNA readout
Summary of the method: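 HepG2 cells transiently transfected with GAL4-UAS reporter units and chimeric NR-Gal4 constructs; chemical exposure 24 h. Reporter mRNA quantified by RT-PCR, fluorescent labelling and capillary electrophoresis; gain of signal fitted relative to DMSO baseline.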

[11] = target: Transcriptional activator Myb (Homo sapiens) (UniProt P10242); assay: ATG_Myb_CIS: Attagene CIS-FACTORIAL HepG2 Assay for human Myeloblastosis (Myb) Proto-Oncogene Transcription Factor (AID 2282986; active = hit-call score of the fitted dose curve at least 0.9, where 1 is the maximum; inactive = score below 0.9); conditions: HepG2 Attagene CIS-FACTORIAL Myb reporter transcription; actives raise or lower the signal
Summary of the method: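 Transiently transfected HepG2 cells carrying a multiplexed cis-promoter reporter set report endogenous Myb activity after 24 h compound exposure. Reporter mRNA is read by RT-PCR with capillary electrophoresis of fluorescent products, fitted bidirectionally against DMSO.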

[12] = target: Nuclear respiratory factor 1 (Homo sapiens) (UniProt Q16656); assay: ATG_NRF1_CIS: Attagene CIS-FACTORIAL HepG2 Assay for human Nuclear Respiratory Factor 1 (NRF1) Orphan Gene (AID 2282987; active = hit-call score of the fitted dose curve at least 0.9, where 1 is the maximum; inactive = score below 0.9); conditions: HepG2 NRF1 cis-element reporter, Attagene multiplex; actives raise or lower the signal
Summary of the method: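 HepG2 cells transiently transfected with multiple cis-regulated reporter units, exposed 24 h. Reporter mRNAs measured by RT-PCR, fluorescent labelling, HpaI digestion and capillary electrophoresis; bidirectional fitting against DMSO.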

[13] = ATG_NFI_CIS: Attagene CIS-FACTORIAL HepG2 Assay for human Nuclear Factor I (NFI) (AID 2282989; active = hit-call score of the fitted dose curve at least 0.9, where 1 is the maximum; inactive = score below 0.9); conditions: HepG2 cis-regulatory reporter, NFI response element transcription; actives raise or lower the signal
Summary of the method: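 Read-out: reporter mRNA via RT-PCR plus capillary electrophoresis with fluorescence detection. Transiently transfected HepG2 (endogenous TF activity on cis promoters), 24 h compound exposure; gain or loss of signal fitted against DMSO.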

[14] = target: Myc proto-oncogene protein (Homo sapiens) (UniProt P01106); assay: ATG_Myc_CIS: Attagene CIS-FACTORIAL HepG2 Assay for human Myelocytomatosis (Myc) Proto-Oncogene Transcription Factor (AID 2282990; active = hit-call score of the fitted dose curve at least 0.9, where 1 is the maximum; inactive = score below 0.9); conditions: HepG2, Attagene cis-reporter transcription factor activity; actives raise or lower the signal
Summary of the method: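 HepG2 cells transiently transfected with multiple cis-promoter-driven reporter transcription units, so endogenous TF activity is read. After 24 h compound exposure, reporter mRNA was quantified by RT-PCR, 6-FAM labelling, HpaI digestion and capillary electrophoresis; bidirectional fit versus DMSO.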

[15] = target: Bile acid receptor (Homo sapiens) (UniProt Q96RI1); assay: ATG_FXR_TRANS: Attagene TRANS-FACTORIAL HepG2 Assay for Farnesoid X Receptor (FXR) (AID 2282979); conditions: HepG2 Attagene TRANS FXR-GAL4 reporter transcription;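 note: hits raise reporter mRNA above DMSO so AC50 marks FXR activation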
Summary of the method: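 HepG2 cells were transiently transfected with GAL4-UAS reporters driven by chimeric NR-Gal4 proteins and dosed for 24 h. Reporter mRNA was quantified by RT-PCR, fluorescent labelling, HpaI digestion and capillary electrophoresis, with gain of signal scored versus DMSO.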

[16] = target: Oxysterols receptor LXR-beta (Homo sapiens) (UniProt P55055); assay: ATG_LXRb_TRANS: Attagene TRANS-FACTORIAL HepG2 Assay for human Liver X Receptor beta (LXRb) (AID 2282981); conditions: HepG2 Attagene TRANS GAL4-LXRb reporter, mRNA
Summary of the method: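 HepG2 cells transiently transfected with multiple reporter transcription units carrying chimeric NR-Gal4 proteins acting on GAL4-UAS reporters; compound exposure 24 h. Reporter mRNA quantified by RT-PCR, 6-FAM labelling, HpaI digestion and capillary electrophoresis; gain of signal versus DMSO.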

[17] = target: Hepatocyte nuclear factor 4-alpha (Homo sapiens) (UniProt P41235); assay: ATG_HNF4a_TRANS: Attagene TRANS-FACTORIAL HepG2 Assay for human Hepatocyte Nuclear Factor 4 alpha (HNF4a) (AID 2282982); conditions: HepG2 HNF4a transactivation reporter, mRNA readout
Summary of the method: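 HepG2 cells transiently transfected with multiplexed GAL4-UAS reporter units responsive to chimeric NR-GAL4 proteins; compound exposure 24 h. Reporter mRNA quantified by RT-PCR, 6-FAM labelling, HpaI digestion and capillary electrophoresis; gain of signal versus DMSO baseline.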

[18] = ATG_M_06_TRANS: Attagene TRANS-FACTORIAL HepG2 Assay for M06 Transcription Factor (Internal Marker) (AID 2282983); conditions: HepG2 Attagene TRANS M06 internal marker reporter;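 note: reporter transcript level by RT-PCR then capillary electrophoresis fluorescence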
Summary of the method: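 HepG2 cells transiently transfected with GAL4-UAS multiple reporter units, dosed 24 h. Reporter RNA reverse-transcribed, PCR-amplified, 6-FAM-labeled, HpaI-digested and quantified by capillary electrophoresis; this internal-marker signal fitted upward relative to DMSO.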

[19] = target: Nuclear receptor subfamily 1 group I member 3 (Homo sapiens) (UniProt Q14994); assay: ATG_CAR_TRANS: Attagene TRANS-FACTORIAL HepG2 Assay for human Constitutive Androstane Receptor (CAR) (AID 2282969); conditions: HepG2 Attagene TRANS-FACTORIAL CAR reporter;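 note: activators raise reporter mRNA above DMSO so AC50 marks induction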
Summary of the method: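 HepG2 cells transiently transfected with multiplexed GAL4-UAS reporter units expressing chimeric NR-Gal4 proteins; compound exposure 24 h. Reporter mRNA measured by RT-PCR, 6-FAM labelling, HpaI digestion and capillary electrophoresis; gain-of-signal fitted against DMSO baseline.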

Measured: AC50

Chain of Nuclear respiratory factor 1 (Homo sapiens) (Q16656 whole entry, looked up): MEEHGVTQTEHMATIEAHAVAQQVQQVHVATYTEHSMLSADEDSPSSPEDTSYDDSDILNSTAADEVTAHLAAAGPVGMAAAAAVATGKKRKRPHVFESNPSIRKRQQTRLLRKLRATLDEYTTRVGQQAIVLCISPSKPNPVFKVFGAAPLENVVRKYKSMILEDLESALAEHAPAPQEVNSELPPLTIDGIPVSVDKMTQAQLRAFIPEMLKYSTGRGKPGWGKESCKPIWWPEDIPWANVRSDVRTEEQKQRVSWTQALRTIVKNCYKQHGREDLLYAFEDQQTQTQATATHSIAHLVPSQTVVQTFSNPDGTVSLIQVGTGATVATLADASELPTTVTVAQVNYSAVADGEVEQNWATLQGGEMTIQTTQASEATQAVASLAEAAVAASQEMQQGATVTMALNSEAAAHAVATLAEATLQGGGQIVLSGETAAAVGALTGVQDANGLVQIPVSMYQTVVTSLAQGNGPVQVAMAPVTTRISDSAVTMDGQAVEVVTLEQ
Chain of Steroid hormone receptor ERR1 (Homo sapiens) (P11474 whole entry, looked up, the tested form may be a part): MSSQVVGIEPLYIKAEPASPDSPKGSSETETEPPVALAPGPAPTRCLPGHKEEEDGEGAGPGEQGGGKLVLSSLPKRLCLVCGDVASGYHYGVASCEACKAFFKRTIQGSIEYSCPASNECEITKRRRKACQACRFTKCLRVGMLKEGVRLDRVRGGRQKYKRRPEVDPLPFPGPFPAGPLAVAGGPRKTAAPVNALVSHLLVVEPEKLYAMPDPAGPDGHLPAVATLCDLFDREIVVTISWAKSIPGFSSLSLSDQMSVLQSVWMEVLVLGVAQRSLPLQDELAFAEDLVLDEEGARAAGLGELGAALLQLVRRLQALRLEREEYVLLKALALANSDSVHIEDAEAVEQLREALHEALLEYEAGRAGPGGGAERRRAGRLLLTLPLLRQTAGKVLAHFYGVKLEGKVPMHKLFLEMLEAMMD
Chain of Transcriptional activator Myb (Homo sapiens) (P10242 whole entry, looked up): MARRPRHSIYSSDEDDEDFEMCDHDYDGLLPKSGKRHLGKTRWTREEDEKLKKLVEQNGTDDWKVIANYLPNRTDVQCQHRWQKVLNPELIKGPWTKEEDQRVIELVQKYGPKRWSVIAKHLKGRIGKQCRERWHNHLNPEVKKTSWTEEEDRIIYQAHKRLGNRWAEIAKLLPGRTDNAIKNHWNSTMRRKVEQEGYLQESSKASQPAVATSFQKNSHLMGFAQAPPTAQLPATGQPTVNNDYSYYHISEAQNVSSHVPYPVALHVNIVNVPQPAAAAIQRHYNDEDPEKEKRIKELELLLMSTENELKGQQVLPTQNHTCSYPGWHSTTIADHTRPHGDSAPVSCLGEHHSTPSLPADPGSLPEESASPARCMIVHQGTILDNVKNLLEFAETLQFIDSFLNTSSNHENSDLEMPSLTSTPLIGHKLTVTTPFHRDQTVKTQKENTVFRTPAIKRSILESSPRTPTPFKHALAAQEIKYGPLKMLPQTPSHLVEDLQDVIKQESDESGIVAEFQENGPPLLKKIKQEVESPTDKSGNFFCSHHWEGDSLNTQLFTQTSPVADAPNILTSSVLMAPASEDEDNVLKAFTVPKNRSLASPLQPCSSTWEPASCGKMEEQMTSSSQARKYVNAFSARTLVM
Chain of Myc proto-oncogene protein (Homo sapiens) (P01106 whole entry, looked up): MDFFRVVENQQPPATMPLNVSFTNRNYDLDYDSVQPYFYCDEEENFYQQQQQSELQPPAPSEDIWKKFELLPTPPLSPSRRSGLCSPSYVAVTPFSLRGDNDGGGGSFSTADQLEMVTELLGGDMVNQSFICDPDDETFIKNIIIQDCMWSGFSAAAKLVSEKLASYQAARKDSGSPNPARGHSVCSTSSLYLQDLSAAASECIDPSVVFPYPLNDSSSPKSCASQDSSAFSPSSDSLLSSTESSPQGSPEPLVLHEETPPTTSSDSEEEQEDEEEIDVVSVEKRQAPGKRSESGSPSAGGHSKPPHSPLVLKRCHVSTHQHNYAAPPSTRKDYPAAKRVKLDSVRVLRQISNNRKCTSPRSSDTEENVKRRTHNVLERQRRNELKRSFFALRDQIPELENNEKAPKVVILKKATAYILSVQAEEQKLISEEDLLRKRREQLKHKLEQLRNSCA
Chain of X-box-binding protein 1 (Homo sapiens) (P17861 whole entry, looked up, the tested form may be a part): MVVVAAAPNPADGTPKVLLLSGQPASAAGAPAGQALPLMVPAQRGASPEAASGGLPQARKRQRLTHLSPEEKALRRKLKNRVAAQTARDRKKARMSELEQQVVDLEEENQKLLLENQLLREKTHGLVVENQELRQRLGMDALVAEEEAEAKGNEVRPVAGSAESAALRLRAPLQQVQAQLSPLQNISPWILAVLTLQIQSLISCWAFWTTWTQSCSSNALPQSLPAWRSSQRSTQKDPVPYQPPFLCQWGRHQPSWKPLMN
Chain of Glucocorticoid receptor (Homo sapiens) (P04150 whole entry, looked up, the tested form may be a part): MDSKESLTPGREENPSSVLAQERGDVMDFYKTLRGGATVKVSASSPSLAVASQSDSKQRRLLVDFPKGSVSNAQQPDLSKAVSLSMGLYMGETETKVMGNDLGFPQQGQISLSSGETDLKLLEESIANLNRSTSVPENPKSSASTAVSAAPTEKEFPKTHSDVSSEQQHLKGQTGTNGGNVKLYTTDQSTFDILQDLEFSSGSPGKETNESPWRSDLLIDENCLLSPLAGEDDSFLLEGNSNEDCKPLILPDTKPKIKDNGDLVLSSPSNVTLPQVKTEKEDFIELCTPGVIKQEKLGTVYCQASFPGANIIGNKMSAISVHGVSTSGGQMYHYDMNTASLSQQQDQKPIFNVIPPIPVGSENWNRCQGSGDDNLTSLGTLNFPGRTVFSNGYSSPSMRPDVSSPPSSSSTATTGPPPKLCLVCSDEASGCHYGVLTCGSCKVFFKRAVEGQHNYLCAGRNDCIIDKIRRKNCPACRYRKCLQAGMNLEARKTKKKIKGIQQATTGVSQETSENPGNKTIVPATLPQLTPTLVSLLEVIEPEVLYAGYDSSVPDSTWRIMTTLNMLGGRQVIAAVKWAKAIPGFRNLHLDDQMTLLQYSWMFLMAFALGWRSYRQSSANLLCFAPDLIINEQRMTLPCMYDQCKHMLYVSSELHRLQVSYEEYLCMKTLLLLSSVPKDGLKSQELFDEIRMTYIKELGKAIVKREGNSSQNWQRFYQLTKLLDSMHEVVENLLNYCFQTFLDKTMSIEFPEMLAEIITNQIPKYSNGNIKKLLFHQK
Chain of Nuclear receptor subfamily 4 group A member 2 (Homo sapiens) (P43354 whole entry, looked up, the tested form may be a part): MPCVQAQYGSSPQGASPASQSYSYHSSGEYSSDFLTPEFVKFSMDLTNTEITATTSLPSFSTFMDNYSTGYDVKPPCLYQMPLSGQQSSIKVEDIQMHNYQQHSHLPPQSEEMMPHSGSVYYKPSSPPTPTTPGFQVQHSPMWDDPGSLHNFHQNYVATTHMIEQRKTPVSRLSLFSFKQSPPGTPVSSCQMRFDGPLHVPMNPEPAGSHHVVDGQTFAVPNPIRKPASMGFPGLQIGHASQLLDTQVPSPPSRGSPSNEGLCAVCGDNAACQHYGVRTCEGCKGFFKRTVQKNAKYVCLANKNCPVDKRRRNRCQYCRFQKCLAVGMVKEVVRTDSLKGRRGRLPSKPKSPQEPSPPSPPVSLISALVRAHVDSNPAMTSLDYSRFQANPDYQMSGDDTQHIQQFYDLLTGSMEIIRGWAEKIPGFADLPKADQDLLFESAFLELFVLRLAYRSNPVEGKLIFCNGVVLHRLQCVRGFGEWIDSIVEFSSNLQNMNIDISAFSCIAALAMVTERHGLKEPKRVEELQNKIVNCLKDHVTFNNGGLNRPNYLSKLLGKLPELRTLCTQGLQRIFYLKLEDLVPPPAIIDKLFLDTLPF
Chain of Estrogen receptor (Homo sapiens) (P03372 whole entry, looked up, the tested form may be a part): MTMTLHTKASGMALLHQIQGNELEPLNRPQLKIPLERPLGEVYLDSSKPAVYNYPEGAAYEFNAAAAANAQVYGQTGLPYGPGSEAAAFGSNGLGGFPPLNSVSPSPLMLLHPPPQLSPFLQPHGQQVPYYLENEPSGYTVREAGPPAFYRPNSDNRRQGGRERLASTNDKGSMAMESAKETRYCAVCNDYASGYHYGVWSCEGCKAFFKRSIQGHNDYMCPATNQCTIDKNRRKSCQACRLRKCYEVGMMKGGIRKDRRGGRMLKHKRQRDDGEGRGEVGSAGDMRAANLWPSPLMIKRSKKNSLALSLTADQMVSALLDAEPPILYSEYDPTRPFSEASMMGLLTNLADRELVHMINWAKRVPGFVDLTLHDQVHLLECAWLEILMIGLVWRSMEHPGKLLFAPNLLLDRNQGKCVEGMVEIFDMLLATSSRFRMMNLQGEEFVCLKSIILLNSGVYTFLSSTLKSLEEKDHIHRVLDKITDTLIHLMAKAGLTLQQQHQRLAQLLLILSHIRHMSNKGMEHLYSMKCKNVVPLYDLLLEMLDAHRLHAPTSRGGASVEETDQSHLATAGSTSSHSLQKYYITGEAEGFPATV
Chain of Oxysterols receptor LXR-alpha (Homo sapiens) (Q13133 whole entry, looked up, the tested form may be a part): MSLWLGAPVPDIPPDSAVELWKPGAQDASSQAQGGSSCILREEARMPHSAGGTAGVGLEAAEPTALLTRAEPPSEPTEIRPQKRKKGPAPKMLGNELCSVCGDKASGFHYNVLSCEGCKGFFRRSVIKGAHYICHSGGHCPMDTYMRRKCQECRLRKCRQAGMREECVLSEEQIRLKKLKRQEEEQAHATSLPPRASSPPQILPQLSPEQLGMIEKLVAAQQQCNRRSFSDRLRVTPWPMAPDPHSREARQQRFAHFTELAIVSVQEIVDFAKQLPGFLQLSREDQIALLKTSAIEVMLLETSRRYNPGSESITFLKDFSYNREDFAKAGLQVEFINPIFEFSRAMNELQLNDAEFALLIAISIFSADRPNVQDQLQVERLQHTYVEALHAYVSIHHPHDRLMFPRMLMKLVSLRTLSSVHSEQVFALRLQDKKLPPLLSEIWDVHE

CCOC(OCC)C(=O)c1ccccc1
active: [1] 32.2 µM
not listed: [15] | [16] | [17] | [18] | [19]
inactive: all other assays above

CCCCCCOC(=O)c1ccc(O)cc1
active: [1] 3.24 µM | [3] 54.6 µM | [10] 51.4 µM | [12] 58.5 µM | [13] 55 µM | [14] 60.9 µM
inactive: [2] | [4] | [15] | [8] | [16] | [9] | [11]

O=P(O)(O)CCC(F)(F)C(F)(F)C(F)(F)C(F)(F)C(F)(F)C(F)(F)F
not listed: [4] | [6] | [10] | [16] | [19]
inactive: all other assays above

FC(F)(F)C1(F)C(F)(F)C(F)(F)C(F)(F)C(F)(C(F)(F)F)C1(F)F (stereo unspecified)
not listed: [4] | [6] | [8] | [10] | [16] | [17] | [19]
inactive: all other assays above

CCOCCOCC
not listed: [2] | [4] | [5] | [6] | [7] | [15]
inactive: all other assays above
